# In PubChem BioAssay (Tox21):
# “And” between values parts separate entries of the source, which are not always exact repeats. Equal entries are not always repeated. Results filed as inconclusive are left out. A call without a number means that no potency is given here. Some compounds were tested as several samples or in several runs, with calls that do not always agree. The source made the active and inactive calls. Unless noted, calls follow the shape of the full dose curve.
# Assays:
# [1] = Nuclear factor erythroid 2-related factor 2/antioxidant responsive element (Nrf2/ARE) small molecule agonists: qHTS cell viability counter screen in human keratinocytes (AID 1919968; active = well fitted curve in the direction sought with a large enough effect in the repeat runs; an effect the other way counts as inactive or inconclusive; also: nearly all actives have a fitted effect of over 55% in size; also: potency is read from the fitted curve at half-maximal effect)
# Outline: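 Stably transfected HaCaT (KeratinoSens), 1,500/well. Test agents in DMSO were applied for 23 h, 37 C/5% CO2. CellTiter-Fluor was incubated 1 h before the fluorescence read.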
# [2] = molecular target: KiSS-1 receptor (Homo sapiens) (UniProt Q969F8); assay: Human kisspeptin (KISS1R) small molecule agonists, calcium flux assay in KISS1R-HEK293 cells (AID 1920064; active = well fitted curve in the direction sought with a large enough effect in the repeat runs; an effect the other way counts as inactive or inconclusive)
# Chain of KiSS-1 receptor (Homo sapiens) (Q969F8 whole entry, looked up): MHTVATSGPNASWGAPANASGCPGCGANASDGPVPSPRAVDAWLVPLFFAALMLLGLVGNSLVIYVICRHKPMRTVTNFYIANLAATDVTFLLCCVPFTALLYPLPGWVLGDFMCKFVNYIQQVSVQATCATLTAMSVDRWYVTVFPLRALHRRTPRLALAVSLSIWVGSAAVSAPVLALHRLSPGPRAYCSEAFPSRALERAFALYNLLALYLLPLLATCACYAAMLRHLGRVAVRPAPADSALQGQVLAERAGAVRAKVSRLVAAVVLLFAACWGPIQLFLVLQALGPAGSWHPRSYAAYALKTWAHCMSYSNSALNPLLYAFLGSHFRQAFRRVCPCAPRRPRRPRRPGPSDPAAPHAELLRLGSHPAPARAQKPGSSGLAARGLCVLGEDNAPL
# Outline: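 After overnight (18 h) culture at 37 C/5% CO2, human KISS1R-HEK293 cells received calcium dye for 1 h, then test compound; emission at 540 nm (excitation 480 nm) was tracked for 3 min.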
# [3] = G protein-coupled receptor (GPCR) small molecule agonists, calcium flux assay: HEK293 wild type cell line counter screen (AID 1920065)
# Outline: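 Following 18 h incubation at 37 C/5% CO2, plates got calcium dye for 1 h; compounds, ATP or DMSO were then pinned in and fluorescence followed kinetically (480/540 nm).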
# [4] = p53 small molecule agonists, cell-based qHTS assay with human liver microsomes (AID 1963577);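 also: p53 response element beta-lactamase reporter cells with liver microsomes plus NADPH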
# Outline: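 16 h, 37 C exposure of p53RE-bla cells to compounds with human liver microsomes and NADPH (0.5 mg/mL final each); detection via LiveBLAzer mixture, 2 h dark at room temperature.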
# [5] = p53 small molecule agonists, cell-based qHTS assay with rat liver microsomes (AID 1963578)
# Outline: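 With rat liver microsomes and NADPH present (0.5 mg/mL final each), p53RE-bla cells are treated with compound for 16 h at 37 C. LiveBLAzer detection mixture is then applied for 2 h at room temperature in the dark.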
# [6] = p53 small molecule agonists, cell-based qHTS assay with rat liver microsomes: qHTS cell viability counter screen (AID 1963580); also: nearly all actives have a fitted effect of over 45% in size; also: potency is read from the fitted curve at half-maximal effect
# Outline: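 Cytotoxicity counter screen: intracellular ATP read by CellTiter-Glo luminescence in the p53 reporter wells. HCT-116 p53RE-bla cells were treated for 16 h at 37 C alongside rat liver microsomes and NADPH, each 0.5 mg/mL final.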
# [7] = p53 small molecule agonists, cell-based qHTS assay: qHTS cell viability counter screen (AID 1963581); also: nearly all actives have a fitted effect of over 45% in size; also: potency is read from the fitted curve at half-maximal effect
# Outline: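 qHTS counter screen: 16 h compound exposure at 37 C of p53RE-bla HCT-116 cells (4,000 per well, seeded 5 h prior), cell viability by ATP luminescence.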
# [8] = p53 small molecule agonists, cell-based qHTS assay (AID 1963582; active = well fitted activation curve with a large enough effect in the signal ratio in the repeat runs, not every such curve was filed as active; the % refers to the signal ratio)
# Outline: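 Measured: fluorescence from cleaved LiveBLAzer substrate. System: p53RE-bla cells, 16 h compound treatment at 37 C, 2 h substrate step at room temperature.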
# [9] = molecular target: 5-hydroxytryptamine receptor 2A (Homo sapiens) (UniProt P28223); assay: 5-hydroxytryptamine receptor 2A (HTR2A) small molecule antagonists, cell-based qHTS assay (AID 1963586); also: nearly all actives have a fitted effect of over 45% in size
# Chain of 5-hydroxytryptamine receptor 2A (Homo sapiens) (P28223 whole entry, looked up): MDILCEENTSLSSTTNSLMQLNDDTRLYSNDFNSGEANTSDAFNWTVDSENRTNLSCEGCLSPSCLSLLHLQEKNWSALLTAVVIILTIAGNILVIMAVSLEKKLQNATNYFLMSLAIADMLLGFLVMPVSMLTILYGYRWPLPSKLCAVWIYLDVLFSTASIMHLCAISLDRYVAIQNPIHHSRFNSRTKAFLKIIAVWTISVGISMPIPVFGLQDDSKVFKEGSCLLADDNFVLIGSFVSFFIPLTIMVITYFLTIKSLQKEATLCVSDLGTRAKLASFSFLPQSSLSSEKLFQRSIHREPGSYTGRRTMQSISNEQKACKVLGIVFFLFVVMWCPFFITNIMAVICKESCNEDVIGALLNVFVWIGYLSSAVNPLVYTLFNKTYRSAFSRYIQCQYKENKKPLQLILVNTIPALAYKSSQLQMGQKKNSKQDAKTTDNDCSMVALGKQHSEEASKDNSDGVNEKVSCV
# Outline: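 CHO cells stably expressing human HTR2A were plated for 18 h at 37 C, then loaded with calcium dye for 1 h. Compounds were preincubated 5 min at room temperature before DOI (4 nM solution) was added. Kinetic fluorescence was read for 3 min.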
# [10] = molecular target: 5-hydroxytryptamine receptor 2A (Homo sapiens) (UniProt P28223); assay: 5-hydroxytryptamine receptor 2A (HTR2A) small molecule agonists, cell-based qHTS assay (AID 1963587); also: nearly all actives have a fitted effect of over 30% in size; also: potency is read from the fitted curve at half-maximal effect
# Outline: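 Kinetic calcium-flux fluorescence (2 min, 1 sec intervals) after compound addition in agonist mode. HTR2A-CHO cells were cultured 18 h, then dye-loaded 1 h at 37 C.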
# [11] = molecular target: Muscarinic acetylcholine receptor M1 (Homo sapiens) (UniProt P11229); assay: Cholinergic receptor muscarinic 1 (CHRM1) small molecule antagonists, cell-based qHTS assay (AID 1963588); also: nearly all actives have a fitted effect of over 40% in size; also: potency is read from the fitted curve at half-maximal effect
# Chain of Muscarinic acetylcholine receptor M1 (Homo sapiens) (P11229 whole entry, looked up): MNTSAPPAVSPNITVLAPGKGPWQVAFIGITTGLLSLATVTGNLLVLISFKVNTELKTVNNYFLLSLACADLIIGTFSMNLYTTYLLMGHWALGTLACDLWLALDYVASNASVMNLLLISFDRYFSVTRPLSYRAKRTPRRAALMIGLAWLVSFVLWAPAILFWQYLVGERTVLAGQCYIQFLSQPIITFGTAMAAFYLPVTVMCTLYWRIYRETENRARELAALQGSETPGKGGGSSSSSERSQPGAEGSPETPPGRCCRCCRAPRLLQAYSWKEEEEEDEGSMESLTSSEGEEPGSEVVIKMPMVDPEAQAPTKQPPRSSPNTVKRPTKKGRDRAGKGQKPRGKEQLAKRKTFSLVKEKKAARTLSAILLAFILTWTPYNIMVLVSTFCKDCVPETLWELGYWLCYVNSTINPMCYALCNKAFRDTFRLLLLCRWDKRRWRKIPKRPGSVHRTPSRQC
# Outline: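 Compounds were tested at 15 concentrations in three independent runs. Dye-loaded CHRM1-CHO cells were exposed 5 min at room temperature before stimulation by acetylcholine added at 50nM. Intracellular calcium was read kinetically on FDSS for 3 min.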
# [12] = molecular target: Muscarinic acetylcholine receptor M1 (Homo sapiens) (UniProt P11229); assay: Cholinergic receptor muscarinic 1 (CHRM1) small molecule agonists, cell-based qHTS assay (AID 1963589); also: nearly all actives have a fitted effect of over 35% in size; also: potency is read from the fitted curve at half-maximal effect
# Outline: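 Kinetic fluorescence (1 s intervals) of calcium-sensitive dye in human M1 CHO cells after compound addition; cells pre-incubated 18 h at 37 C/5% CO2 and dye-loaded 1 h.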
# [13] = cAMP Responsive Elements (CRE) small molecule agonists, cell-based qHTS assay (AID 1963590)
# Outline: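 Test agents in DMSO were incubated 3 h at 37 C/5% CO2 with CRE-bla HEK 293T cells seeded 18 h earlier; LiveBLAzer B/G FRET substrate was added and read after 2 h at room temperature.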
# [14] = cAMP Responsive Elements (CRE) small molecule antagonists, cell-based qHTS assay (AID 1963591; active = well fitted inhibition curve with a large enough effect in the signal ratio in the repeat runs, not every such curve was filed as active; the % refers to the signal ratio)
# Outline: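 Reporter line CRE-bla HEK 293T in dialyzed-FBS DMEM; cells preincubated 18 h, treated 3 h with compound plus NKH477 (0.25 uM final); LiveBLAzer FRET, 2 h RT.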
# [15] = molecular target: Beta-2 adrenergic receptor (Homo sapiens) (UniProt P07550); assay: Adrenergic beta2 receptor (ADRB2) small molecule antagonists, cell-based qHTS assay (AID 1963592); also: nearly all actives have a fitted effect of over 50% in size; also: potency is read from the fitted curve at half-maximal effect
# Chain of Beta-2 adrenergic receptor (Homo sapiens) (P07550 whole entry, looked up): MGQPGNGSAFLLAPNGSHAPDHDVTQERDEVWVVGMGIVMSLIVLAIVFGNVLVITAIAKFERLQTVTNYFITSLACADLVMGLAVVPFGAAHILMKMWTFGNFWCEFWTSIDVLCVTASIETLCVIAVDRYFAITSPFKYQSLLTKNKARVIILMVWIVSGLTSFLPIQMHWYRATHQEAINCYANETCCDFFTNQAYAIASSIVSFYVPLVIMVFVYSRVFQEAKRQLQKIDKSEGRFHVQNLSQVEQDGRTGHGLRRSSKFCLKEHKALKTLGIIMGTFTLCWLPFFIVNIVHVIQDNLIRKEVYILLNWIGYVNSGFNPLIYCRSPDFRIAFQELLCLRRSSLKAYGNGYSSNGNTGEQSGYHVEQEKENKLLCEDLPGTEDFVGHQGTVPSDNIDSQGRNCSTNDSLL
# Outline: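 Assay format: CHO-ADRB2 cells, 18-20hr seeding at 37C/5% CO2, then compound plus 1nM isoproterenol agonist mix for 0.5hr RT. Homogeneous time-resolved fluorescence cAMP detection after 1hr, expressed as 665/615 nm ratio.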
# [16] = molecular target: D(2) dopamine receptor (Homo sapiens) (UniProt P14416); assay: Dopamine D2 receptor (DRD2) small molecule agonists, cell-based qHTS assay (AID 1963594); also: nearly all actives have a fitted effect of over 35% in size
# Chain of D(2) dopamine receptor (Homo sapiens) (P14416 whole entry, looked up): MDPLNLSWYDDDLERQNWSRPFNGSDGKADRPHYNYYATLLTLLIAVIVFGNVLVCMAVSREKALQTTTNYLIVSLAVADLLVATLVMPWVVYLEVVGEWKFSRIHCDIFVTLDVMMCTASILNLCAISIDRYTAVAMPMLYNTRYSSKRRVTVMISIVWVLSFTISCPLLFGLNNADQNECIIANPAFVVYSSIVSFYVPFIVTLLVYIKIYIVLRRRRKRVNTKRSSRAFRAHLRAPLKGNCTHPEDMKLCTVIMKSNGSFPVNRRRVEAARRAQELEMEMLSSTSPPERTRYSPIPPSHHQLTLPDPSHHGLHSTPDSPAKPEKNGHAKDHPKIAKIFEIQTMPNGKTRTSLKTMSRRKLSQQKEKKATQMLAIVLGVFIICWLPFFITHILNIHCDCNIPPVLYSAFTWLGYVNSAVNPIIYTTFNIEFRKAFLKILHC
# Outline: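 cAMP accumulation in DRD2-HEK293 cells measured by HTRF after 1 h detection; compounds added 10 min before NKH477 (200nM […]) forskolin-analogue stimulation, 30 min at room temperature, with Ro20-1724 present at 0.1 mM final.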
# [17] = molecular target: D(2) dopamine receptor (Homo sapiens) (UniProt P14416); assay: Dopamine D2 receptor (DRD2) small molecule antagonists, cell-based qHTS assay (AID 1963595; active = well fitted inhibition curve with a large enough effect in the signal ratio in the repeat runs, with a control signal flat; the % refers to the signal ratio; also: potency is read from the fitted curve at half-maximal effect)
# Outline: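 DRD2-HEK293; 0.1 mM Ro20-1724; cpd 10 min RT; NKH477 200 nM + quinpirole 12 nM, 30 min RT; HTRF cAMP (cAMP-d2/anti-cAMP cryptate), 665/620 nm ratio after 1 h.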
# [18] = p53 small molecule agonists, cell-based qHTS assay with human liver microsomes: qHTS cell viability counter screen (AID 1963579); also: nearly all actives have a fitted effect of over 45% in size; also: potency is read from the fitted curve at half-maximal effect
# Outline: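 In this multiplexed counter screen, the reporter plates were subsequently treated with CellTiter-Glo so that cell viability, reflected by luminescence, could be recorded for p53RE-bla cells dosed 16 h with compounds under microsomal activation (HLM and NADPH).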
# [19] = molecular target: Beta-2 adrenergic receptor (Homo sapiens) (UniProt P07550); assay: Adrenergic beta2 receptor (ADRB2) small molecule agonists, cell-based qHTS assay (AID 1963593);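 also: CHO cells stably overexpressing human ADRB2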
# Outline: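 CHO cells stably over-expressing ADRB2 were plated overnight at 37C, then dosed with compounds plus a stimulation mix containing 100uM IBMX and 25uM Ro-20-1724 for 0.5hr at room temperature. cAMP was measured by HTRF competition, 1hr.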
# [20] = molecular target: Gonadotropin-releasing hormone receptor (Homo sapiens) (UniProt P30968); assay: Human gonadotropin-releasing hormone receptor (GnRHR) small molecule agonists, calcium flux assay in GnRHR-HEK293 cells (AID 1920063); also: nearly all actives have a fitted effect of over 35% in size
# Chain of Gonadotropin-releasing hormone receptor (Homo sapiens) (P30968 whole entry, looked up): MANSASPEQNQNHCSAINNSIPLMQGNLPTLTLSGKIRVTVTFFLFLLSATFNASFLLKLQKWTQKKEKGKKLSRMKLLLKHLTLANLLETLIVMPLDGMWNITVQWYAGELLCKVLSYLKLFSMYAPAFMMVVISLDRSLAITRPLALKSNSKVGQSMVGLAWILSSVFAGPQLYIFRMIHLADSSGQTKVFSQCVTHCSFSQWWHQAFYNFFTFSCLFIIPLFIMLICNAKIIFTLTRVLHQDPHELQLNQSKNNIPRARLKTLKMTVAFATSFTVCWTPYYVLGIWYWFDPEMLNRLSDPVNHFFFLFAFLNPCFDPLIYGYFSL
# Outline: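 Stable human GnRHR HEK293 line. 18 h plating, then calcium dye for 1 h at 37 C. Agonist-mode compound addition from DMSO stocks; fluorescence monitored 3 min.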
SMILES,Potency [1],Potency [2],Potency [3],Potency [4],Potency [5],Potency [6],Potency [7],Potency [8],Potency [9],Potency [10],Potency [11],Potency [12],Potency [13],Potency [14],Potency [15],Potency [16],Potency [17],Potency [18],Potency [19],Potency [20]
C=CCCl,inactive,inactive,inactive,inactive,inactive,inactive,inactive,inactive,inactive,inactive,inactive,inactive,inactive,inactive,inactive,inactive,inactive,,,
Nc1ccc(Cl)cc1N,inactive,inactive,inactive,,inactive,inactive,inactive,inactive,inactive,20.3 µM (active) and 6.16 µM (active),inactive,inactive,,inactive,inactive,inactive,inactive,inactive,inactive,
CCCCOC(=O)COC(=O)c1ccccc1C(=O)OCCCC,inactive,inactive,inactive,inactive,inactive,inactive,inactive,inactive,,inactive,inactive,inactive,,inactive,inactive,inactive,inactive,inactive,,
OCC(O)CO,inactive,,,inactive,inactive,inactive,inactive,,,,,,,,,,,inactive,,
Cc1ccc(N)cc1Cl,inactive,,inactive,,,inactive,inactive,,inactive,inactive,inactive,inactive,inactive,,inactive,inactive,inactive,inactive,inactive,
CON(C)C(=O)Nc1ccc(Cl)c(Cl)c1,inactive,inactive,inactive,inactive,inactive,inactive,inactive,inactive,inactive,inactive,inactive,inactive,inactive,inactive,inactive,inactive,inactive,inactive,inactive,inactive
CCCCCCCCCCCCCCCCn1cc[n+](C)c1,inactive and 27.6 µM (active) and 13.7 µM (active),,inactive,inactive,inactive,inactive and 36.7 µM (active) and 32.5 µM (active),25.8 µM (active),inactive,,,inactive and 950 nM (active) and 2.66 µM (active),inactive,inactive,inactive,inactive,inactive,inactive,37.1 µM (active) and inactive and 46.2 µM (active),inactive,
CCCCCCCCCCCCCCn1cc[n+](C)c1,13.7 µM (active) and 27 µM (active) and inactive,inactive,inactive,inactive,inactive,16.3 µM (active) and 32.1 µM (active) and inactive,,inactive,inactive,21.9 µM (active) and 30.6 µM (active) and inactive,,inactive,inactive,inactive,inactive,inactive,inactive,40.9 µM (active) and 40.3 µM (active) and inactive,inactive,
C=CCO,inactive,inactive,inactive,inactive,inactive,inactive,inactive,,,,,,inactive,inactive,inactive and 61.1 µM (active),inactive,,inactive,inactive,
C1CN2CCN1CC2,inactive,inactive,inactive,,,inactive,inactive,,inactive,,inactive,inactive and 54.9 µM (active),inactive,inactive,inactive,inactive,,inactive,inactive,
COc1ccccc1N,inactive,inactive,inactive,,,inactive,inactive,,,,,,inactive,inactive,inactive,inactive,inactive,inactive,inactive,
COCCl,inactive,,inactive,inactive,inactive,inactive,inactive,inactive,inactive,22.7 µM (active) and inactive,inactive,,inactive,inactive,inactive,inactive,inactive,inactive,inactive,
CC(C)(C)C(=O)Cl,inactive,inactive,inactive,inactive,inactive,inactive,inactive,inactive,inactive,inactive,inactive,inactive,inactive,inactive,inactive,inactive,inactive,inactive,,inactive
O=C(Cl)c1ccccc1,inactive,inactive,inactive,inactive,,,inactive,inactive,inactive,inactive,inactive,inactive,,inactive,inactive,inactive,inactive,inactive,inactive,
O=C1C2CC=CCC2C(=O)N1SC(Cl)(Cl)Cl (stereo not drawn),inactive and 26.9 µM (active),,inactive,inactive,inactive,inactive,inactive,inactive,inactive,24.1 µM (active),inactive,inactive and 38.3 µM (active),,inactive,inactive,inactive,inactive and 23.9 µM (active),inactive,inactive,
CN(N=O)c1ccccc1,inactive,inactive,inactive,,,inactive,inactive,,inactive,,inactive,inactive,inactive,inactive,inactive,inactive,inactive,inactive,,
C=CC(=O)OC(C)(C)C,inactive,inactive,inactive,inactive,inactive,inactive,inactive,inactive,inactive,inactive,inactive,inactive,inactive,inactive,inactive,inactive,inactive,,inactive,
